Activity calls are given as the source filed them. Unless noted, the rule behind the calls is not given here.

Results on nine molecules are retold here after PubChem BioAssay.

A short description of assay [1]: compound effects on lung adenocarcinoma cell viability – A549, calcein-AM fluorescence, 48 h, basal, profiling panel (AID 1162). Note: test concentration not given here. The conditions noted are these: higher = more signal.
A short description of assay [2]: compound effects on differentiated 3T3-L1 adipocyte viability – cell-based, 3T3-L1 adipocytes, calcein-AM fluorescence, 48 h, basal, profiling panel (AID 1163). Note: test concentration not given here. The conditions noted are these: 3T3-L1 adipocytes viability, higher = more signal.
Assay [3] is described as follows: compound effects on hepatocellular carcinoma cell viability – HepG2, calcein-AM fluorescence, 48 h, basal, profiling panel (AID 1164). Note: test concentration not given here. The conditions noted are these: higher = more signal.
Assay [4] is described as follows: compound effects on multiple myeloma cell viability – MM1S, calcein-AM fluorescence, 48 h, basal, profiling panel (AID 1165). Note: test concentration not given here. The conditions noted are these: higher = more signal.
A short description of assay [5]: calcein-AM signal in unstimulated myeloma cells – cell-based, calcein-AM fluorescence, 48 h, PK04 Diversity Set, profiling panel (AID 1166).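 Note: cells grown under basal conditions without added stimulus; test concentration not given here.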 To be noted: RPMI8226 myeloma viability, higher = more signal.
Assay [6] is described as follows: JC-1 mitochondrial signal, unstimulated HepG2 cells – cell-based, JC-1 fluorescence, 24 h, 100 nL compound, profiling panel (AID 1167). Note: test concentration not given here. The conditions noted are these: HepG2 mitochondrial potential, higher = more signal.
Assay [7] can be described thus: JC-1 mitochondrial signal, unstimulated adipocytes – cell-based, JC-1 fluorescence, 3T3-L1 adipocytes, 24 h, 100 nL compound, profiling panel (AID 1168). Note: test concentration not given here. The conditions noted are these: JC-1 mitochondrial fluorescence, higher = more signal, called active from +8 up or from −8 down.
A short description of assay [8]: JC-1 mitochondrial signal, unstimulated myeloma cells – cell-based, JC-1 fluorescence, RPMI8226, 24 h, 100 nL compound, profiling panel (AID 1169). Note: test concentration not given here. The conditions noted are these: JC-1 mitochondrial potential fluorescence, higher = more signal.
Assay [9] can be described thus: JC-1 mitochondrial signal, unstimulated MM1S myeloma – cell-based, JC-1 fluorescence, 24 h, 100 nL compound, profiling panel (AID 1170). Note: test concentration not given here. The conditions noted are these: MM1S mitochondrial potential, higher = more signal.
Assay [10] is described as follows: resazurin metabolic signal in A549 cells – cell-based, resazurin fluorescence, 24 h, PK04 Diversity Set, profiling panel (AID 1171). Note: test concentration not given here. The conditions noted are these: A549 viability, higher = more signal, called active from +8 up or from −8 down. (In general: The colour change of resazurin is a common sign of viable cells or microbes.)
The nature of assay [11]: resazurin metabolic signal in HepG2 cells – cell-based, resazurin fluorescence, 24 h, PK04 Diversity Set, profiling panel (AID 1172). Note: test concentration not given here. To be noted: HepG2 viability, higher = more signal.
Assay [12] in a line: budding yeast growth changes without added modifier – OD600, strain BY4716, 24 h, basal condition, primary screen (AID 1173). To be noted: S. cerevisiae BY4716 growth, OD600, 24 h; higher = more signal, called active from +8 up or from −8 down.
Assay [13] in a line: viability profiling in MM1S myeloma cells – cell-based, resazurin fluorescence, basal, 24 h, PK04 Diversity Set, profiling panel (AID 1174). Note: test concentration not given here. The conditions noted are these: higher = more signal, called active from +8 up or from −8 down.
The target of assay [14] is Dihydroorotate dehydrogenase (quinone), mitochondrial (Plasmodium falciparum (isolate 3D7)) (UniProt Q08210). Kind of assay: inhibition of P. falciparum DHODH – biochemical, C-terminal His tag, absorbance 600 nm, primary screen (AID 1175).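 Note: recombinant parasite enzyme with a five histidine tag at its C terminus; test concentration not given here.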 To be noted: PfDHODH enzyme, DCIP absorbance 600 nm; higher = more signal, called active from +8 up or from −8 down.
Assay [15] in a line: inhibition of PAO1 biofilm formation – strain PAO1, LB-PBS medium, absorbance 600 nm, primary screen (AID 1176). Note: test concentration not given here. To be noted: P. aeruginosa PAO1 growth/biofilm, A600, 12 h; higher = more signal.
The nature of assay [16]: growth modulation of vineyard yeast isolate – strain RM11-1a, OD600, basal, 24 h, primary screen (AID 1177).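 Note: cultures grown under basal conditions with no added stressor; test concentration not given here.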 The conditions noted are these: S. cerevisiae RM11-1a growth, OD600, 24 h; higher = more signal, called active from +8 up or from −8 down.
The nature of assay [17]: growth of efflux-deficient E. coli DRC39 – strain DRC39, OD650, 24 h, E. coli filamentation inducers, primary screen (AID 1178).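 Note: growth measured as culture turbidity by optical density at 650 nm; test concentration not given here.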 To be noted: E. coli DRC39 acrAB, higher = more signal, called active from +8 up or from −8 down.
Assay [18] can be described thus: growth of efflux-deficient E. coli DRC39 – strain DRC39, OD650, 48 h, E. coli filamentation inducers, primary screen (AID 1179).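 Note: screen aims at cell division blockers that make cells filament.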 The conditions noted are these: E. coli DRC39 delta-acrAB growth, higher = more signal, called active from +8 up or from −8 down.
The nature of assay [19]: viability profiling in RPMI8226 myeloma cells – cell-based, resazurin fluorescence, basal, 24 h, PK04 Diversity Set, profiling panel (AID 1180).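 Note: RPMI8826 multiple myeloma cell line at 5000 cells per well; test concentration not given here.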 To be noted: higher = more signal.
For assay [20], the target named is E3 ubiquitin-protein ligase XIAP (Homo sapiens) (UniProt P98170). Kind of assay: small molecules binding XIAP protein – biophysical, small-molecule microarray, fluorescence 635 nm, primary screen (AID 1181).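 Note: score merges 667 nm emission and signal to noise over triplicate slides.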 The conditions noted are these: higher = more signal.
E3 ubiquitin-protein ligase XIAP (Homo sapiens), sequence (P98170 whole entry, looked up): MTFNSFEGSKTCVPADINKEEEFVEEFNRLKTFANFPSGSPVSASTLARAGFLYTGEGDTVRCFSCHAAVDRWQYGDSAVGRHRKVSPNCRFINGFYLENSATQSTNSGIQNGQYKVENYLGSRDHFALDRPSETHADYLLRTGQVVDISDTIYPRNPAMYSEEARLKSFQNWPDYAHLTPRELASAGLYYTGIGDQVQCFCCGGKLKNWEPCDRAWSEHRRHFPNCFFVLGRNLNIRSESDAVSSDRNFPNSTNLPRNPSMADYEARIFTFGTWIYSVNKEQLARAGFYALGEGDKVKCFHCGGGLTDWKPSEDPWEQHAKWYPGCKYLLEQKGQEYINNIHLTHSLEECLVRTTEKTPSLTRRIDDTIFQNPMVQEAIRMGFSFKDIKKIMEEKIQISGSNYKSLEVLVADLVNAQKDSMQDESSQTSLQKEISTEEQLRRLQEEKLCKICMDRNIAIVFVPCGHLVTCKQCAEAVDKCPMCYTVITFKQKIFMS

Dihydroorotate dehydrogenase (quinone), mitochondrial (Plasmodium falciparum (isolate 3D7)), sequence (Q08210 whole entry, looked up): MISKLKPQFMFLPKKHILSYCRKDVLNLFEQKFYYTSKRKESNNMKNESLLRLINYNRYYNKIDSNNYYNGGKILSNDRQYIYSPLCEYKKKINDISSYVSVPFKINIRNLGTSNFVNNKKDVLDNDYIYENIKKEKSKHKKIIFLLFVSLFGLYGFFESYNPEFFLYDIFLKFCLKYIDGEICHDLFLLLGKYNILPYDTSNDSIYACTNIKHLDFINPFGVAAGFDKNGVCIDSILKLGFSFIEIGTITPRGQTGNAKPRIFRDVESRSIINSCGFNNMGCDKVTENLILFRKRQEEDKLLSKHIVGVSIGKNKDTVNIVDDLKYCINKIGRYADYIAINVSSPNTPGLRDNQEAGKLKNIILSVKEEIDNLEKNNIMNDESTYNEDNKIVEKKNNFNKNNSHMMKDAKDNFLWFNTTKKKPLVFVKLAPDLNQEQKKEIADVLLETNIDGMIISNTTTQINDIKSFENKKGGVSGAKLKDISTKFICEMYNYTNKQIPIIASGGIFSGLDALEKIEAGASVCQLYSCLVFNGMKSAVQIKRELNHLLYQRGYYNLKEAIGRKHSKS

As for `CC(C)C[C@@H]1NC(=O)[C@H]2C[C@@H](C(=O)NCCCCCNC(=O)CS)[C@@H](c3ccc(O)cc3)N2C1=O`, the z-score in assay [1] is -0.286; in [2] it was 0.709; in assay [3] it was -0.724; in assay [4], -1.04; in assay [5], -1.36; in assay [6], -0.686. Moreover, the z-score in assay [7] is -0.372 (inactive); in [8] it was -0.113; in [9], -0.611; in assay [10], -0.858 (inactive); in assay [11] it was -2.15; in [12] it was 0.131 (inactive). For the same molecule, the z-score in assay [13] is -0.297 (inactive); in assay [15], 0.767 (inactive); in assay [16], 0.665 (inactive); in assay [17], -0.117 (inactive); in [18], -0.942 (inactive); in assay [19], -0.57. Further, the figures for the composite z-score in assay [14] and in [20] were 0.204 (inactive) and -0.0577, respectively.

Turning to `CC(C)C[C@H]1NC(=O)[C@@H](C)NC(=O)[C@@]23C(=O)N[C@@H](Cc4ccccc4)C2[C@H](C)[C@@]2(C)O[C@H]2C3/C=C/C/C=C\CNC1=O` (stereo not given in full), the z-score is 0.65 in assay [1]; 0.305 in assay [2]; -0.363 in [3]; -0.256 in [4]; -0.64 in assay [5]; -0.553 in assay [6]. For the same molecule, the z-score in assay [7] is 0.023 (inactive); in assay [8] it was 0.471; in assay [9], 0.191; in assay [10], -0.0639 (inactive); in assay [11], -0.328; in [12], -0.808 (inactive). Besides, the z-score in assay [13] was 0.0814 (inactive); in [15], 0.531 (inactive); in assay [16], -1.27 (inactive); in assay [17], -0.46 (inactive); in [18] it was 0.184 (inactive); in assay [19] it was 0.184. In addition, the composite z-score in assay [14] was -1 (inactive); in assay [20], -0.102.

As for `NCCCC[C@@H]1NC(=O)[C@H]2C[C@@H](C(=O)NCc3ccc(F)cc3)[C@@H](c3ccc(O)cc3)N2C1=O`, the z-score in [1] was -0.494; in assay [2] it was -0.0841; in assay [3], -0.666; in [4], -0.206; in assay [5], 0.307; in assay [6], -1.64. Also, the z-score is -0.4 (inactive) in assay [7]; 0.667 in assay [8]; 0.0192 in [9]; -0.537 (inactive) in [10]; 0.175 in [11]; 1.15 (inactive) in assay [12]. The z-score in assay [13] is 0.247 (inactive); in assay [15] it was 0.174 (inactive); in assay [16], 1.02 (inactive); in [17], 0.207 (inactive); in assay [18], -0.277 (inactive); in assay [19], 0.191. Further, the composite z-score was -0.17 (inactive) in assay [14] and 0.226 in [20].

Turning to `CCCCC(=C=CC[C@@H](O)c1cccc(OCCO)c1)C[C@@H](O)COCc1ccccc1`, the z-score was 1.1 in [1]; 1.79 in assay [2]; 1.3 in assay [3]; -1.21 in assay [4]; 0.286 in [5]; -0.0343 in assay [6]. Moreover, the z-score in assay [7] was 0.436 (inactive); in assay [8], -0.785; in assay [9], -0.91; in assay [10], -0.0721 (inactive); in assay [11] it was 0.161; in assay [12], -2.28 (inactive). Besides, the z-score in assay [13] is -0.164 (inactive); in assay [15] it was 0.212 (inactive); in assay [16] it was -2.76 (inactive); in assay [17], 0.812 (inactive); in [18], 0.577 (inactive); in [19], 0.528. Moreover, the composite z-score is -2.23 (inactive) in [14] and -0.0561 in assay [20].

For the molecule `O=C1C2C=CC(C(O)c3cccc(O)c3)N(Nc3ccccc3F)C2C(=O)N1c1ccccc1` (stereo not given), the z-score in assay [1] was -0.769; in assay [2] it was 0.906; in assay [3], -1.28; in assay [4], -1.95; in [5] it was -1.9; in assay [6] it was -1.66. Moreover, the z-score in assay [7] is -1.85 (inactive); in assay [8], 0.742; in [9] it was -1.64; in assay [10] it was 0.249 (inactive); in assay [11], 0.244; in assay [12], -14.7 (active). The z-score in [13] was -0.343 (inactive); in assay [15], 1.22 (inactive); in assay [16] it was -7.32 (inactive); in assay [17], 0.684 (inactive); in assay [18], 0.573 (inactive); in [19] it was 0.133. Besides, the composite z-score in [14] was -2.46 (inactive); in assay [20] it was 0.0345.

On to `CCCCC(O)C1C=CC2C(=O)N(C)C(=O)C2N1Nc1ccccc1` (stereo not given), for which the z-score in assay [1] was -0.961; in [2], -1.89; in assay [3], -0.595; in assay [4], -1.29; in [5], -0.419; in assay [6], -1.73. Besides, the z-score was 0.64 (inactive) in assay [7]; -0.16 in assay [8]; 0.402 in [9]; -0.98 (inactive) in assay [10]; -1.63 in assay [11]; 0.216 (inactive) in [12]. Further, the z-score in [13] was -1.39 (inactive); in [15], 1.22 (inactive); in assay [16] it was 1.53 (inactive); in [17] it was -0.867 (inactive); in [18] it was -0.618 (inactive); in assay [19], -1.5. The composite z-score in assay [14] is 0.957 (inactive); in assay [20], 0.0742.

As to `CC(C)C[C@@H]1NC(=O)[C@@H]2C[C@H](C(=O)NCCCC[N+](C)(C)C)[C@H](c3ccc(O)cc3)N2C1=O`, the z-score in assay [1] is 0.127; in assay [2], -0.302; in assay [3], -0.698; in [4], -0.104; in [5], -0.427; in assay [6], -0.65. Moreover, the z-score in [7] is -0.341 (inactive); in assay [8], 0.496; in [9], -0.548; in assay [10], -1.18 (inactive); in [11], -0.965; in assay [12] it was 0.166 (inactive). The z-score in [13] was -0.524 (inactive); in assay [15], 0.876 (inactive); in assay [16], 0.0138 (inactive); in [17] it was 0.382 (inactive); in assay [18], 0.581 (inactive); in assay [19] it was -0.866. Further, the values for the composite z-score in [14] and in assay [20] were -31.3 (active) and -0.128, respectively.

For `C=CC[C@]1(C(=O)NCCCOC)N=C(c2ccc(OCCCO)cc2)O[C@H]1c1ccccc1`, the z-score in [1] is 0.0753; in assay [2], 0.301; in assay [3], -1.1; in assay [4] it was -0.464; in [5], 0.511; in [6] it was 0.238. Also, the z-score in assay [7] is 0.171 (inactive); in assay [8], -0.446; in assay [9] it was -0.607; in assay [10], 1.32 (inactive); in [11], 0.998; in [12], -0.96 (inactive). The z-score was 0.619 (inactive) in assay [13]; -0.661 (inactive) in assay [15]; 0.0543 (inactive) in [16]; 0.178 (inactive) in [17]; 0.735 (inactive) in assay [18]; 1.36 in [19]. Moreover, the composite z-score in assay [14] is -0.205 (inactive); in [20], 0.102.

For `C=CCC(OC(C)=O)[C@@H]1[C@@H](N(Cc2cc3ccccc3o2)C(=O)c2ccc(-c3ccccc3)cc2)c2cc(OCCCO)ccc2N1C(=O)c1ccc2ccccc2n1` (stereo not given in full), the z-score in assay [1] was 0.704; in assay [2], 0.242; in assay [3], 1.43; in assay [4] it was 0.479; in assay [5] it was -0.11; in assay [6], 2.66. In addition, the z-score was 0.229 (inactive) in assay [7]; -0.202 in assay [8]; 1.32 in assay [9]; 0.967 (inactive) in assay [10]; -0.0694 in assay [11]; 0.848 (inactive) in assay [12]. Also, the z-score in assay [13] was 0.943 (inactive); in [15] it was 0.35 (inactive); in assay [16] it was 0.913 (inactive); in assay [17], 0.965 (inactive); in [18], 0.553 (inactive); in [19], 0.97. Moreover, the composite z-score is 0.706 (inactive) in [14] and -0.0818 in assay [20].
